Source: PubChem BioAssay AID588413 (Sanford-Burnham Center for Chemical Genomics, 2011)
Several values for one entry are separate records, joined by “and”; a condition that tells them apart may be missing. Equal values may be shown once. Among all 340,000 compounds or so, about 2,500 (0.74%) were called active. Only a selection was taken, and actives are over-represented in it overall. Values without a mark were called inactive.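 The calls were made as follows: active = inhibition above about 55% (limit read from the data); inactive = the rest.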

experiment: Gli-Sufu pathway antagonists, primary screen, luciferase luminescence, Sufu-KO-LIGHT cells, uHTS (AID 588413); details: Sufu-KO-LIGHT fibroblasts, Gli luciferase reporter luminescence; at 5 µM; hits give high values;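 also: 0% = DMSO-treated cells and 100% = wells with medium but no cells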

Row | Structure (SMILES) | inhibition
1 | Oc1c(CN2CCN(c3ccc(F)cc3)CC2)cc(Cl)c2cccnc12 | 92.7% (active)
2 | CCOc1ccc(NS(=O)(=O)c2ccc(C)c(C(N)=O)c2)cc1 | 29.7%
3 | CCC1([N+](=O)[O-])COC(c2ccc(C(C)C)cc2)OC1 (stereo unspecified) | -31.9%
4 | Cc1ccccc1CS(=O)(=O)CC1(O)CCN(C(=O)c2cccc(C(F)(F)F)c2)CC1 | 0.32%
5 | O=C(O)c1ccc(N/N=C/c2ccc3ncccc3c2)cc1 | 67% (active)
6 | CCOc1cccc(NC(=O)Cn2nc(-c3ccc4c(c3)OCCO4)ccc2=O)c1 | -1.4%
7 | CCc1ccc(-n2c(SCc3cc(=O)n4cc(Br)ccc4n3)nc3[nH]ncc3c2=O)cc1 | 5.99%
8 | Cc1cc(S(=O)(=O)N2CCOCC2)ccc1OCC(=O)Nc1cccc(C(F)(F)F)c1 | -8.26%
9 | CCS(=O)(=O)Nc1cc(C(=O)OC)ccc1C(=O)OC | -3.7%
10 | O=C(CN1CCCCC1)NC(=O)Nc1ccccc1F | -7.73%
11 | O=c1c2ccccc2nc2n1C(CSCc1cccc(C(F)(F)F)c1)CS2 (stereo unspecified) | 65.9% (active)
12 | NC(=O)C1(Nc2ccccc2Cl)CCCC1 | 4.9%
13 | CC(C)(C)OC(=O)C[C@@H]1C/C=C\C[C@@H](CC(=O)N[C@H](CO)Cc2ccccc2)C(=O)NC[C@@H](c2ccccc2)OC1=O | -21.7%
14 | O=C(CNS(=O)(=O)c1ccc(Br)s1)N1CCN(C(=O)c2ccco2)CC1 | -4.48%
15 | CCCCn1c(SCC(=O)N2CCCC2=O)nc2cc(S(N)(=O)=O)ccc21 | 5.29%
16 | COc1ccc(NC(=O)/C(N=Nc2cccc(S(=O)(=O)Nc3ccc(SC(F)F)cc3)c2)=C(\C)O)cc1 | -4.13%
17 | Cc1cnc(NC(=O)c2ccccn2)s1 | -50.9%
18 | O=C(NC(Nc1nc2ccc([N+](=O)[O-])cc2s1)(C(F)(F)F)C(F)(F)F)c1ccccc1 | 87.4% (active)
19 | NC1=NC(=O)C(Cc2cccc(Cl)c2Cl)S1 (stereo unspecified) | -27.7%
20 | NC(=O)NC(CC(=O)NNC(=O)c1ccccn1)c1ccc(Cl)cc1 (stereo unspecified) | 5.55%
21 | Oc1c(CN2CCCC2)cc(COCc2ccccc2)c2cccnc12 | 77.7% (active)
22 | O=C(CSCc1ccccc1)N1CCc2ccccc21 | -87.8%
23 | CCN(CC)S(=O)(=O)c1ccc(OC(C)C)c(N)c1 | -7.56%

Row | Structure (SMILES) | inhibition
24 | CCC(=O)N1CCc2cc(Br)c(S(=O)(=O)NCCN3CCCCC3CC)cc21 (stereo unspecified) | -20.7%
25 | CC(=O)c1ccc(S(=O)(=O)NC2CC(=O)N(c3ccc4c(c3)OCCO4)C2)cc1 (stereo unspecified) | -3.34%
26 | O=C(CCN1C(=O)c2ccccc2C1=O)C1=NN[C@@H]2C(=O)N(c3ccc(F)cc3)C(=O)[C@H]12 | 27.5%
27 | Cn1cnc2c1c(=O)n(Cc1ccccc1C#N)c(=O)n2C | 6.5%
28 | c1ccc(C(=NNc2nc3ccccc3s2)c2ccccn2)cc1 | 82.5% (active)
29 | CCCOc1ccc(Cc2c(Cl)nc(SC)nc2NC)cc1 | 57.3% (active)
30 | Cc1ccc(C(=O)C[n+]2cc(-c3ccccc3)n3c2CCCCC3)cc1 | 67.1% (active) and 72.5% (active)
31 | CN(O)C(=S)c1ccccc1 | 82.7% (active)
32 | COc1ccc2cc(C3=CC(=O)C[C@H](c4ccc5c(c4)OCO5)C3)ccc2c1 | -5.21%
33 | CCCc1cc(=O)[nH]c(SCC(=O)c2cc(C)n(CCC)c2C)n1 | 1.52%
34 | O=C(OCC(=O)N1CCc2ccccc21)C1CCCN1S(=O)(=O)c1ccc(Cl)cc1 (stereo unspecified) | -11.8%
35 | Cc1ccc(-c2c[n+](CC(=O)Nc3ccccc3)c3n2CCC3)cc1 | -11.4%
36 | COc1cccc(CN(C)C(=O)CC23CC4CC(CC(C4)C2)C3)c1OC | -2.54%
37 | CCS(=O)(=O)Nc1ccc(C2=NN(S(=O)(=O)c3ccc(F)cc3)C(c3ccco3)C2)cc1 (stereo unspecified) | 1.29%
38 | Cc1nn(C(C)C(=O)NCCC2=CCCCC2)c(=O)c2nn(-c3ccccc3)c(C)c12 (stereo unspecified) | 3.02%
39 | CC(C)c1ccc2c(c1)c(SC(C)(C)C)c(CC(C)(C)C(=O)O)n2Cc1ccc(Cl)cc1 | -0.1%
40 | CCc1ccc2nc(N(CCCN(C)C)C(=O)c3ccc4c(c3)OCCO4)sc2c1 | 11.7%
41 | CC(=O)c1ccc(NC(=O)Cn2c(=O)oc3ccccc32)cc1 | 11.6%
42 | O=C1/C(=C/c2ccc(F)cc2)SC(=S)N1CCCC(=O)N1CCCCC1CCO (stereo unspecified) | -14.7%
43 | COc1ccccc1N1CCN(C(=O)c2cc(=O)c3cc(C)cc(C)c3o2)CC1 | 56.9% (active)
44 | CN(/N=C/c1ccccc1)C(=S)c1ccccc1 | 2.13%
45 | CCCCCCCCCCOC(=O)Cn1c(COc2cccc(OC)c2)[n+](C)c2ccccc21 | 79.7% (active)
46 | COc1ccccc1N1CCN(C(=O)c2c(-c3c(Cl)cccc3Cl)noc2C)CC1 | -1.94%

Row | Structure (SMILES) | inhibition
47 | CCOc1ccc(-n2c(O)c(/C=N/c3ccnn3Cc3ccncc3)c3ccccc3c2=O)cc1 | 62.7% (active)
48 | O=C(O)CCCn1c(=O)c2cccn2c2ccc(F)cc21 | 4.96%
49 | CCOc1ccc(/C=N/NC(=O)CSc2ccccn2)cc1O | 4.66%
50 | COc1ccccc1C(CNC(=O)c1cccc(NS(=O)(=O)c2ccc(Br)cc2)c1)N(C)C (stereo unspecified) | 4.43%
51 | COc1cccc(NC(=O)Cn2cnc3sc(C)c(S(=O)(=O)N4CCN(C)CC4)c3c2=O)c1 | -2.51%
52 | COc1ccc(C(=O)Nc2cccc(/C=C(/CCC(=O)O)c3nc4ccccc4s3)c2)cc1 | -20.1%
53 | CCC(C)(C)NC(=O)C(c1ccc(O)cc1)N(Cc1ccco1)C(=O)CCC(=O)Nc1ccccn1 (stereo unspecified) | -4.35%
54 | Cc1nn(C(C)(C)C)c(OC(=O)CC(C)C)c1S(=O)(=O)c1ccccc1 | 12.6%
55 | O=C(CNc1ccc(F)cc1F)NC(=O)NCc1ccco1 | -1.84%
56 | CCC1CCCCN1CCCNC(=O)Cn1nc(-c2ccccc2)ccc1=O (stereo unspecified) | 57% (active)
57 | CC(C)(C)c1ccc(Oc2ccc(N)cc2)cc1 | 76.2% (active)
58 | O=C1NNC(c2ccccc2)=N/C1=C\c1ccc(Cl)cc1 | 5.34%
59 | CCOC(=O)C1CCCN(CCSc2ccc(C)cc2)C1 (stereo unspecified) | 21.1%
60 | CCCCN(C(=O)c1ccc(S(=O)(=O)N2CCOCC2)cc1)C1CCS(=O)(=O)C1 (stereo unspecified) | 0.87%
61 | COc1ccccc1NC(=O)CCSc1nnc(-c2ccc(O)cc2)o1 | -0.57%
62 | CC(C)C(C)NC(=O)COc1nc2ccccc2nc1N(C)C1CCCCC1 (stereo unspecified) | -2.52%
63 | CC(=O)c1c(O)cc2n(c1=O)-c1ccc(Cl)cc1C2(C)C | -0.02%
64 | COc1ccc(OC(C)C(=O)Nc2cccnc2)cc1 (stereo unspecified) | -1.18%
65 | CC(=NCc1ccco1)c1c(C(F)(F)F)[nH]n(-c2nc3ccccc3s2)c1=O | -17.2%
66 | COCCn1c(CN2CCC(Cc3ccccc3)CC2)nc2c1c(=O)n(C)c(=O)n2C | 66.7% (active)
67 | Cc1cc(NC(=O)CN2CCCC(C)C2)n(-c2nc3ccccc3s2)n1 (stereo unspecified) | 20%
68 | Cc1ccc(C(=O)C(=S)N2CCOCC2)cc1 | -12.9%
69 | CCOc1cccc(C(=O)Nc2cnn(Cc3ccccc3)c2)c1 | -43.8%

Row | Structure (SMILES) | inhibition
70 | Cc1cc(C)c(NC(=O)CSc2nc3ccncc3[nH]2)c(C)c1 | -7.29%
71 | CN1CCN(NC(=O)Nc2ccc(Br)cc2)CC1 | -5.05%
72 | C[C@]1(C(=O)NCCc2c[nH]c3ccccc23)C=C[C@@H](Cc2ccccc2)N1C(=O)c1ccccc1 | 6.62%
73 | Cc1ccc(CNC(=O)CCN2C(=O)[C@@H]3Cc4ccccc4CN3C2=O)cc1 | -9.51%
74 | CN1CCN(CCC(=O)N/N=C/C=C2\N(C)c3ccccc3C2(C)C)CC1 | 29.6%
75 | Cc1ccc2c(=O)cc(C(=O)NCCc3ccc(S(N)(=O)=O)cc3)oc2c1C | -18.4%
76 | COc1ccc(N2CCN(C(=O)C3CCN(S(=O)(=O)c4ccc(C)cc4)CC3)CC2)cc1 | 18.7%
77 | Cc1nn(Cc2ccc(F)cc2)c(C)c1NC(=O)c1noc2c1CCc1ccccc1-2 | 6.19%
78 | COc1ccccc1-c1nnc(NC(=O)c2cccc(N3C(=O)CCC3=O)c2)o1 | -6.14%
79 | Cc1ccc(CN(Cc2cccnc2)C(=S)Nc2cc(Cl)ccc2C)cc1 | 12.8%
80 | CCN1/C(=C/C(=S)Nc2ccccc2)Sc2ccccc21 | 67.6% (active)
81 | C[C@@H]1CN([C@@H](C)CO)C(=O)c2cc(NC(=O)C3CC3)ccc2O[C@H]1CN(C)C | -16%
82 | C/C=C/c1ccc(OCC(=O)OCC(=O)Nc2c(C)nn(-c3ccccc3)c2C)c(OC)c1 | -14.7%
83 | C=CCNC(=S)/N=c1/ccccn1Cc1ccccc1 | 67.3% (active)
84 | CS(=O)(=O)N1CCCC(C(=O)Nc2ccccc2C(F)(F)F)C1 (stereo unspecified) | -2.21%
85 | CCCCC(=O)Nc1ccc(C(=O)Nc2cc(C(F)(F)F)ccc2Cl)cc1 | 5.23%
86 | CN(C)S(=O)(=O)c1ccc(Cl)c(NC(=O)COC(=O)CC(NC(N)=O)c2ccc(Cl)cc2)c1 (stereo unspecified) | -2.2%
87 | NC(=O)N1CCCC1C(=O)Nc1ccc(Cl)c(Cl)c1 (stereo unspecified) | 1.62%
88 | CC(=O)NCC(=O)N(C)C(C(=O)Nc1ccc2c(c1)OCCO2)c1ccccc1 (stereo unspecified) | -14.5%
89 | CCc1cc2cc(OC)ccc2nc1SCC(=O)Nc1cc(OC)c(OC)cc1C(=O)O | -8.77%
90 | C=CCOC(=O)C1=C[C@@H](c2ccc3c(c2)OCO3)C[C@@H](OCCCCO)O1 | 98.8% (active)
91 | C=CCn1cc(C(=O)NCc2ccc(Cl)cc2)c(=O)c2cc(S(=O)(=O)N(CC)CC)ccc21 | 9.9%
